One may read the AC50 as the midpoint of the concentration-response curve, whichever way the signal moves.

Our source for the outcome and AC50 values is PubChem BioAssay (EPA / NIEHS).

A short description of assay [1]: Tanguay_ZF_120hpf_JAW_legacy: (Legacy) Oregon State University Tanguay Lab 120 Hour Post-fertilization zebrafish Assay for Jaw Malformation (AID 2283638). The gist of the method: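 Binary jaw-malformation call at 120 hpf by brightfield microscopy. Embryos (Tropical 5D strain, chorion removed at 4 hpf) were dosed statically at 6 hpf, one per well, at 28C with 0.64% DMSO. Embryos that died were not scored.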

Assay [2] can be described thus: Tanguay_ZF_120hpf_PE_legacy: (Legacy) Oregon State University Tanguay Lab 120 Hour Post-fertilization zebrafish Assay for Pericardial Edema (AID 2283640). The gist of the method: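 Scoring was binary, by brightfield microscopy at 120 hpf, and skipped where mortality occurred. Wild-type embryos were kept under sealed, foil-covered static exposure at 28C in 0.64% (vol/vol) DMSO.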

Assay [3] in a line: Tanguay_ZF_120hpf_BRAI_legacy: (Legacy) Oregon State University Tanguay Lab 120 Hour Post-fertilization zebrafish Assay for Brain Malformation (AID 2283641). In outline:
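Binary brightfield scoring of brain malformation at 120 hpf in Tropical 5D larvae held under static exposure at 28C (0.64% v/v DMSO), non-mortality endpoints skipped if dead. Positive control: 5uM trimethyltin chloride; fit versus DMSO.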

Assay [4] in a line: Tanguay_ZF_120hpf_PFIN_legacy: (Legacy) Oregon State University Tanguay Lab 120 Hour Post-fertilization zebrafish Assay for Pectoral Fin Malformation (AID 2283648).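 Also: each larva judged yes or no for fin defect by brightfield with dead larvae skipped.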 The gist of the method:
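Dechorionated Tropical 5D wild-type zebrafish embryos, one per well, statically exposed from 6 to 120 hpf at 28C with 0.64% DMSO final. Pectoral fin malformation scored present/absent by brightfield at 120 hpf; not scored in dead embryos.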

Assay [5] can be described thus: Tanguay_ZF_120hpf_CFIN_legacy: (Legacy) Oregon State University Tanguay Lab 120 Hour Post-fertilization zebrafish Assay for Caudal Fin Malformation (AID 2283649). In outline: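 Binary brightfield scoring of caudal fin defects at 120 hpf after static, light-shielded exposure at 28C from 6 hpf. Tropical 5D embryos, chorion removed with pronase at 4 hpf, final DMSO 0.64%.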

The nature of assay [6]: Tanguay_ZF_120hpf_PIG_legacy: (Legacy) Oregon State University Tanguay Lab 120 Hour Post-fertilization zebrafish Assay for Pigmentation Malformation (AID 2283650). In outline:
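Dechorionated Tropical 5D wild-type embryos, one per well from 6 hpf, statically exposed at 28C in the dark until 120 hpf, 0.64% DMSO final. Pigmentation scored present/absent by brightfield microscopy; dead embryos not scored; fitted versus DMSO.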

Assay [7] is described as follows: Tanguay_ZF_120hpf_CIRC_legacy: (Legacy) Oregon State University Tanguay Lab 120 Hour Post-fertilization zebrafish Assay for Circulatory Malformation (AID 2283651). The gist of the method: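 Using wild-type Tropical 5D zebrafish, we exposed dechorionated embryos from 6 to 120 hpf in embryo medium with 0.64% DMSO. Circulatory defects were scored as present or absent; 5uM trimethyltin chloride served as positive control.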

The nature of assay [8]: Tanguay_ZF_120hpf_SWIM_legacy: (Legacy) Oregon State University Tanguay Lab 120 Hour Post-fertilization zebrafish Assay for Swim Bladder Malformation (AID 2283654).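 Also: swim bladder malformation in each larva scored yes or no under brightfield.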 The gist of the method: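 Dechorionated wild-type Tropical 5D zebrafish embryos, one per well from 6 hpf, were statically exposed at 28C until 120 hpf in 0.64% DMSO. Swim bladder malformation scored as present/absent by brightfield microscopy; not scored in dead larvae.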

A short description of assay [9]: Tanguay_ZF_120hpf_TRUN_legacy: (Legacy) Oregon State University Tanguay Lab 120 Hour Post-fertilization zebrafish Assay for Truncated Body (AID 2283655). The gist of the method:
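Binary presence/absence of truncated body is recorded at 120 hpf by brightfield, with non-mortality endpoints skipped after death. Exposure is static from 6 hpf in sealed dark plates at 28C, using dechorionated wild-type zebrafish, 0.64% DMSO.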

A short description of assay [10]: Tanguay_ZF_120hpf_NC_legacy: (Legacy) Oregon State University Tanguay Lab 120 Hour Post-fertilization zebrafish Assay for Notochord and Tail Malformation (AID 2283656). In outline: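 Dechorionated 5D zebrafish, 1/well from 6 hpf; static exposure to 120 hpf, 28C, sealed, dark; final DMSO 0.64% v/v. NC scored binary (present/absent); dead embryos not scored. Fit vs DMSO baseline, gain direction.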

Assay [11] is described as follows: Tanguay_ZF_120hpf_TR_legacy: (Legacy) Oregon State University Tanguay Lab 120 Hour Post-fertilization zebrafish Assay for Touch Response (AID 2283667). In outline: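 Tropical 5D wild-type zebrafish embryos statically exposed to 120 hpf at 28°C, sealed and dark-covered, 0.64% DMSO final; touch response scored as present/absent by brightfield microscopy at 120 hpf. Trimethyltin chloride 5 uM positive control; dead embryos not scored.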

A short description of assay [12]: Tanguay_ZF_120hpf_SOMI_legacy: (Legacy) Oregon State University Tanguay Lab 120 Hour Post-fertilization zebrafish Assay for Somite Malformation (AID 2283647). In outline: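 Binary somite-defect scoring at 120 hpf, omitted for embryos that died, in wild-type (Tropical 5D) zebrafish with chorion removed by pronase at 4 hpf; static exposure began 6 hpf, single embryos per well, 28C, 0.64% DMSO; fitted positive versus DMSO.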

Assay [13] has as its system Thyroperoxidase (TPO), gene 54314. As to the kind of experiment: CCTE_Simmons_AUR_rTPO: CCTE's Amplex UltraRed Assay for Thyroperoxidase (TPO) Inhibition, Simmons Lab (AID 2283662).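 As to AC50: potency for loss of signal meaning inhibition of peroxidase activity.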 In outline:
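Endpoint is decreased Amplex UltraRed fluorescence after a 30-min, 37C reaction of rat thyroid microsomes with 300 uM H2O2. Eight test concentrations (5 nM–87.5 uM final) in 0.5% DMSO, three biological replicates each.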

Assay [14] can be described thus: CCTE_Simmons_CellTiterGLO_HEK293T: Viability Assessment in CCTE's Assays for Thyroperoxidase (TPO) Inhibition, Simmons Lab (AID 2283665).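 As to AC50: cells exposed to compound for 24 h before readout; actives reduce ATP signal below DMSO vehicle meaning cytotoxicity.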 The gist of the method: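 Cytotoxicity counter-screen: human HEK293T cells in low-serum (1% FBS) medium receive test chemical, 5 nM to 87.5 uM final, for 24 h; ATP is quantified by luciferase luminescence.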
For orientation: In ATP-based viability assays light output follows the ATP content of the culture.

Read-out in assay [15]: solute carrier (SLC22A6), SLC22A6 (gene 9356)
Nature of the assay: LTEA_HepaRG_SLC22A6: Life Technologies and Expression Analysis (LTEA) Assay for solute carrier (SLC22A6) using HepaRG (AID 2283653; active = hit-call score of the fitted dose curve at least 0.9, where 1 is the maximum; inactive = score below 0.9). The settings on record: mRNA level, 48 h; actives raise or lower the signal. The gist of the method:
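SLC22A6 transcript was measured by TaqMan qRT-PCR, normalized to three housekeeping genes, after 48 h duplicate exposure of HepaRG cells (100 uM top, half-log steps, 0.5% DMSO); bidirectional fit against vehicle.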

Read-out in assay [16]: solute carrier (SLC10A1), SLC10A1 (gene 6554)
As to the kind of experiment: LTEA_HepaRG_SLC10A1: Life Technologies and Expression Analysis (LTEA) Assay for solute carrier (SLC10A1) using HepaRG (AID 2283657; active = hit-call score of the fitted dose curve at least 0.9, where 1 is the maximum; inactive = score below 0.9). The settings on record: mRNA level, 48 h; actives raise or lower the signal. The gist of the method: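 HepaRG cells (single lot) exposed 48 h in serum-free induction medium, 8-point half-log series from 100 uM top in 0.5% DMSO, duplicate. SLC10A1 mRNA by qRT-PCR normalised to ACTB, GAPDH, POLR2A; bidirectional fit versus DMSO.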

Read-out in assay [17]: matrix metalloproteinase-1 (MMP1), MMP1 (gene 4312)
As to the kind of experiment: LTEA_HepaRG_MMP1: Life Technologies and Expression Analysis (LTEA) Assay for matrix metalloproteinase-1 (MMP1) using HepaRG (AID 2283658; active = hit-call score of the fitted dose curve at least 0.9, where 1 is the maximum; inactive = score below 0.9). The settings on record: mRNA level, 48 h; actives raise or lower the signal. The gist of the method: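 qRT-PCR (TaqMan, Fluidigm arrays) of MMP1 transcript, normalized against three housekeeping genes and fitted in both directions relative to 0.5% DMSO vehicle. Human HepaRG cultures received duplicate 48 h exposures across 8 points, highest 100 uM with half-log steps.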

Read-out in assay [18]: Cytochrome P450 (CYP24A1_1), CYP24A1 (gene 1591)
As to the kind of experiment: LTEA_HepaRG_CYP24A1_1: Life Technologies and Expression Analysis (LTEA) Assay for Cytochrome P450 (CYP24A1_1) using HepaRG (AID 2283671; active = hit-call score of the fitted dose curve at least 0.9, where 1 is the maximum; inactive = score below 0.9). Conditions: mRNA level, 48 h; actives raise or lower the signal. In outline: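 Differentiated human HepaRG cells in serum-free induction medium, exposed 48 h in duplicate to eight half-log concentrations from 100 uM top, 0.5% DMSO. Transcript measured by TaqMan qRT-PCR, normalised to ACTB, GAPDH, POLR2A; bidirectional fitting versus DMSO.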

Read-out in assay [19]: kallikrein-3 (KLK3), KLK3 (gene 354)
Nature of the assay: LTEA_HepaRG_KLK3: Life Technologies and Expression Analysis (LTEA) Assay for kallikrein-3 (KLK3) using HepaRG (AID 2283652; active = hit-call score of the fitted dose curve at least 0.9, where 1 is the maximum; inactive = score below 0.9). Conditions: mRNA level, 48 h; actives raise or lower the signal. The gist of the method: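 Differentiated human HepaRG cells in serum-free induction medium exposed 48 h in duplicate, eight-point half-log series from 100 uM in 0.5% DMSO. KLK3 mRNA by qRT-PCR, normalised to ACTB, GAPDH, POLR2A; bidirectional fit versus DMSO.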

Each structure is given as a SMILES string. Records with an inconclusive call do not appear. Calls of active or inactive are those of the source. The calls were made as follows, unless noted: active = hit-call score of the fitted dose curve at least 0.9, where 1 is the maximum; inconclusive = response in the unintended direction; inactive = score below 0.9.

For the molecule `COc1cc(-c2nc(NC(=O)c3cc4cc(C)cc(C)c4n3CC(=O)O)sc2CCC2CCCCC2)c(OC)cc1Cl`, the outcome in assay [1], in assay [2], in assay [3], in [4], in assay [5] and in [6] was inactive. The outcome in [7], in [8], in [9], in assay [10] and in [11] was inactive.

For the molecule `O=c1[nH]cc(F)c(=O)[nH]1`, the molecule was called inactive in assay [1], in assay [2], in assay [3], in assay [12], in assay [4] and in [5]. Further, the molecule was called inactive in [6], in [8], in assay [9], in assay [10] and in [11].

Consider `CCCCC(CC)COC(=O)CC(C(=O)OCC(CC)CCCC)S(=O)(=O)O` (stereo not given), for which the result in [1], in [2], in assay [3], in [12], in assay [4] and in assay [5] was inactive. Further, the molecule was classed as inactive in [6], in assay [7], in [8], in assay [9], in [10] and in [11]. The AC50 in [13] was 43.8 µM (active); in [14], 15.8 µM (active).

Consider `CCCCN(CCCC)CCCC`, for which the molecule was called inactive in assay [1], in [2], in assay [3], in [12], in assay [4] and in assay [5]. For the same molecule, the call in [6], in assay [7], in assay [15], in [9], in assay [10] and in assay [16] was inactive. In addition, the molecule was called inactive in assay [17], in assay [11] and in assay [18].

Consider `Clc1cc(Cl)c(Cl)cc1Cl`, for which the molecule was called inactive in assay [1], in assay [2], in assay [3], in assay [12], in assay [5] and in [6]. Also, the molecule was called inactive in assay [7], in assay [8], in [9] and in [11].

On to `CC(=O)OC/C=C(\C)CCC=C(C)C`, for which the molecule was called inactive in assay [1], in assay [2], in assay [3], in [4], in assay [5] and in assay [6]. In addition, the outcome in [7], in assay [19], in [15], in assay [8], in assay [10] and in assay [16] was inactive. In addition, the molecule was classed as inactive in assay [17], in assay [13], in assay [11] and in assay [18]. Also, the AC50 in [14] was 24.6 µM (active).

As for `Nc1nc(N)c2nc(CNc3ccc(C(=O)N[C@@H](CCC(=O)O)C(=O)O)cc3)cnc2n1`, the molecule was called inactive in [1], in assay [2], in assay [3], in assay [12], in [4] and in [6]. Also, the outcome in [7], in assay [9], in [10] and in [11] was inactive. Further, the AC50 is 11.7 µM (active) in assay [13] and 0.189 µM (active) in assay [14].

Take `C=CCc1ccc(O)c(OC)c1`: the molecule was classed as inactive in assay [1], in assay [2], in assay [3], in [12], in assay [4] and in assay [5]. Also, the call in [6], in assay [7], in assay [8], in assay [9], in assay [14] and in assay [11] was inactive. Moreover, in assay [13], the AC50 was 6.16 µM (active).

Consider `CC1(C)CC(N=C=O)CC(C)(CN=C=O)C1` (stereo not given), for which the call in assay [1], in assay [2], in [3], in assay [4], in [5] and in assay [6] was inactive. The result in assay [7], in assay [8], in [9], in assay [10] and in [11] was inactive.

Take `NCCO`: the result in [1], in assay [2], in assay [3], in assay [12], in assay [4] and in assay [5] was inactive. For the same molecule, the molecule was classed as inactive in assay [6], in assay [7], in assay [9], in assay [10] and in assay [11].
